Drawing on PubChem BioAssay AID738 (SRMLSC, 2007), this text covers inhibition for 98 compounds.

The term inhibition denotes the drop in the measured response relative to a control, in per cent.

About 4,900 (5%) of roughly 98,000 compounds were called active. Rule as the data show it: active = inhibition above about 30%; inactive = the rest. The sample as a whole holds a higher share of actives than the screen did.

The experiment is described as follows: growth inhibition of yeast control strain, primary screen, counter-screen for post-Golgi transport modulator project (AID 738). As to conditions: efflux-deficient yeast background strain, growth absorbance A615, 16 h; at 10 µM; active compounds read high. On the technique in general: The purpose of a counterscreen is to sort out artefacts and off-target activity.
Consider `CCOC(=O)CN1C(=O)C(=O)c2cc(C)ccc21`, for which the inhibition was 5.42% (inactive).

On to `COC(=O)CNC(=O)c1ccccc1F`, for which the inhibition was 4.83% (inactive).

As to `Cc1c(NC(=O)CCCOc2ccccc2)cccc1[N+](=O)[O-]`, the inhibition was 2.57% (inactive).

As for `CCC(=O)c1ccc(OCC(O)CN2C(=O)NC(C)(C)C2=O)cc1` (stereo not drawn), the inhibition is 7.58% (inactive).

On to `COc1ccc(OCC(=O)NN2Cc3ccccc3C2=N)cc1`, for which the inhibition was 30.9% (active).

With `O=C1CCN(C(=O)Nc2ccccc2)N1`, the inhibition is 1.84% (inactive).

Regarding `CCOC(=O)N1CCN(C(=O)c2cc3c(ccc4ccccc43)oc2=O)CC1`, the inhibition is 3.76% (inactive).

For the compound `COc1ccccc1C(=O)NN1C(=O)C2C3C=CC(O3)C2C1=O` (stereo not drawn), the inhibition was 3.54% (inactive).

`O=C(Nc1nnc(SCc2ccc(Cl)cc2Cl)s1)C1COc2ccccc2O1` (stereo not drawn): the inhibition is 5% (inactive).

As to `O=c1c2ccccc2oc2nc3n(c(=O)c12)CCCS3`, the inhibition was 0.28% (inactive).

As for `CCOC(=O)c1cc2ccccc2nc1C`, the inhibition was 3.8% (inactive).

As to `Clc1cccc(-c2nc3nc4ccccc4nc3n2Cc2ccco2)c1`, the inhibition was 32.4% (active).

Consider `Cc1ccc(CNC(=O)c2ccccc2CCc2ccccc2)cc1`, for which the inhibition is 35.3% (active).

Take `COc1ccccc1N1CCN(C(=O)CN(Cc2ccc(Cl)cc2)S(C)(=O)=O)CC1`: the inhibition is 1.33% (inactive).

For `O=C(Cn1cncn1)N/N=C/c1c2ccccc2cc2ccccc12`, the inhibition is -2.2% (inactive).

For `CO/N=C/c1ccc(N2CCN(C(=O)c3cccc(Cl)c3)CC2)c([N+](=O)[O-])c1`, the inhibition was -2.25% (inactive).

`CCOC(=O)N1CCC(NC(=O)Cn2cc3c(n2)CCCCC3)CC1`: the inhibition was 31.9% (active).

As to `CCOc1ccc(C(CCc2ccccc2)NC(=O)c2ccc(OC)c(OC)c2)cc1OCC` (stereo not drawn), the inhibition is -3.35% (inactive).

Regarding `Nc1ccc(C(=O)OCC(=O)NC2CCCc3ccccc32)cc1[N+](=O)[O-]` (stereo not drawn), the inhibition is 16.1% (inactive).

In the case of `Cc1ccccc1NC(=O)c1ccccc1NS(=O)(=O)c1cccc2cccnc12`, the inhibition is 8.21% (inactive).

In the case of `Cc1ccc(N2C(=O)C(Cc3ccccc3)NC2=S)cc1` (stereo not drawn), the inhibition was 5.73% (inactive).

Turning to `O=c1cc(-c2ccccc2)nc(N2CCCCC2)[nH]1`, the inhibition is 45% (active).

Take `COc1ccccc1N1CCN(Cc2ccc(OC)c3ccccc23)CC1`: the inhibition was 34.9% (active).

Regarding `O=c1c2ccccc2nc2n1C(CSc1ccc(F)cc1)CN2` (stereo not drawn), the inhibition was 8.1% (inactive).

Regarding `O=C1COc2ccc(NC(=O)N3CCN(c4ccc(F)cc4)CC3)cc2N1`, the inhibition was -5.66% (inactive).

For `COc1ccc(Cc2nnc(SCC(=O)c3cccc([N+](=O)[O-])c3)n2C)cc1`, the inhibition is 3.08% (inactive).

On to `Cc1ccc(-c2nc(C)sc2CC(=O)O)cc1`, for which the inhibition was 6.8% (inactive).

As to `O=C(Nc1ccc(Br)cc1)C1CCC(=O)N1Cc1ccccc1Cl` (stereo not drawn), the inhibition is -0.46% (inactive).

Take `COc1cccc(-c2cc(C(=O)N/N=C/c3ccc(OC)c(COC(C)=O)c3)c3ccccc3n2)c1`: the inhibition is -0.83% (inactive).

`NC(=O)C1CCN(C(=O)c2ccc(C(F)(F)F)cc2)CC1`: the inhibition is 36.9% (active).

With `CN(C)c1ccc(NC(=S)N(CCc2ccccc2)C2CC(=O)N(c3c(Cl)cccc3Cl)C2=O)cc1` (stereo not drawn), the inhibition is 5.66% (inactive).

In the case of `COc1cc(SC)ccc1C(=O)NCCOc1ccccc1Cl`, the inhibition is 28.9% (inactive).

Turning to `O=S(=O)(c1cccc2nonc12)N1CCN(c2cccc(Cl)c2)CC1`, the inhibition is -0.91% (inactive).

In the case of `Clc1ccc(COn2c(-c3ccc(Cl)cc3Cl)nc3ncccc32)cc1`, the inhibition was 66.1% (active).

For the compound `Cc1ccc(/C=N/NC(=O)C(NC(=O)c2ccccc2)c2n[nH]c(=O)c3ccccc23)cc1` (stereo not drawn), the inhibition was 13.9% (inactive).

`Cc1cc(C=O)c(C)n1-c1ccc(NC2CCCCC2)c([N+](=O)[O-])c1`: the inhibition is 39% (active).

For `Cc1ccc(NC(=O)C(C)c2cccc(C(=O)c3ccccc3)c2)cc1` (stereo not drawn), the inhibition was 9.41% (inactive).

For the compound `O=C(Nc1ccc(-n2ccnc2P(=O)(O)c2ccccc2)cc1)c1ccccc1Br`, the inhibition was 13.2% (inactive).

For `FC(F)(F)c1cccc(NC(=S)Nc2cccc(Cl)c2)c1`, the inhibition was 35.1% (active).

Consider `COCC(=O)Nc1ccc(Br)cc1`, for which the inhibition is 36.8% (active).

Regarding `Cc1ccc(C(=O)N2CCCC2)c(F)c1F`, the inhibition is -0.75% (inactive).

As to `N#Cc1ccsc1NC(=O)CN1CCCCC1`, the inhibition was 3.25% (inactive).

Take `O=c1cc(CSc2ccccn2)nc(N2CCN(c3ccccc3)CC2)[nH]1`: the inhibition was 8.73% (inactive).

Regarding `COC(=O)c1cc(OC)c(OC)cc1NC(=O)CSc1ccc(C)cc1`, the inhibition is 4.16% (inactive).

Regarding `CC(=O)OCc1cc2cc(C)ccc2[nH]c1=O`, the inhibition is -5.13% (inactive).

`COc1ccc(NC(C)=O)cc1NC(=O)CN1CCN(c2ccccn2)CC1`: the inhibition is 18.6% (inactive).

`C=C(C)COc1ccc(-c2n[nH]c(C)c2-c2ccccc2)c(O)c1`: the inhibition is 34.8% (active).

Consider `CCOc1ccc(C(O)Cn2c(=N)n(CCN3CCCCC3)c3ccccc32)cc1` (stereo not drawn), for which the inhibition is 7.31% (inactive).

Consider `Cc1ccc2c(c1)N(C(=O)CCC(=O)N1CCc3ccccc3C1)CCO2`, for which the inhibition is 36.4% (active).

As to `Cc1ccc(OCC(=O)N/N=C/c2ccncc2)cc1`, the inhibition is 7.69% (inactive).

Consider `CCCCOC(=O)c1ccc(N2C(=O)CC(N3CCN(C/C=C/c4ccccc4)CC3)C2=O)cc1` (stereo not drawn), for which the inhibition is 30.1% (active).

For the compound `CCOC(=O)C1=C(C)Nc2sc(C(=O)c3ccc(Br)cc3)c(N)c2C1c1ccc(C(=O)OC)cc1` (stereo not drawn), the inhibition was 9.7% (inactive).

On to `Cc1nc2ccccc2c2oc(C(=O)NCC3CCCO3)cc12` (stereo not drawn), for which the inhibition was 5.49% (inactive).

For the compound `S=C(NCCC1=CCCCC1)Nc1ccccc1`, the inhibition was 2.15% (inactive).

For the compound `O=c1c(-c2ccccc2)coc2c(CN3CCOCC3)c(O)ccc12`, the inhibition was 10.4% (inactive).

On to `COC(=O)c1[nH]c2cccc(C)c2c1NC(=O)CN1CCCc2ccccc21`, for which the inhibition is 19.7% (inactive).

On to `CCCC(=O)N1CCc2[nH]c3ccccc3c2C1`, for which the inhibition was -9.39% (inactive).

Take `CCOC(=O)c1cccc(NC(=O)CN(c2ccc(C)cc2)S(=O)(=O)c2c(C)noc2C)c1`: the inhibition was 26.9% (inactive).

As to `Cn1sc(NC(=O)c2ccccc2)nc1=O`, the inhibition is 4.34% (inactive).

In the case of `CC1Cc2ccccc2N1C(=O)c1cc2sccc2n1Cc1ccccc1` (stereo not drawn), the inhibition was 15.2% (inactive).

As to `CCCCCCC(=O)Nc1nc(C)c(-c2csc(Nc3cccc(OC)c3)n2)s1`, the inhibition is 3.51% (inactive).

As for `C=CCn1c(C)cc(C(=O)CN2C(=O)c3ccccc3C2=O)c1C`, the inhibition was 11.4% (inactive).

Regarding `COC(=O)Cc1cc(=O)oc2c(C)c(O)ccc12`, the inhibition is 7.59% (inactive).

For `S=C(NCc1ccc(Cl)cc1)NC12CC3CC(CC(C3)C1)C2`, the inhibition is 69.2% (active).

In the case of `Cc1cc(C)cc(NC(=O)N2CCC(NC(=O)c3ccc(F)cc3)CC2)c1`, the inhibition is 37.4% (active).

For `Cc1ccc(-c2nnc(-n3nnc4ccccc43)c3ccccc23)cc1`, the inhibition is 12% (inactive).

`Cc1cccc2cc(CN(Cc3nnnn3Cc3ccccc3)C3CCCC3)c(=O)[nH]c12`: the inhibition was 13.2% (inactive).

For the compound `CCOC(=O)CSC1=C(C#N)C(c2sccc2C)CC(=O)N1` (stereo not drawn), the inhibition is 11.5% (inactive).

In the case of `Cc1ccc(SCC2=NNC(=O)C2)cc1`, the inhibition is -3.86% (inactive).

Take `CCCn1nc2cc(C(=O)NCc3ccccc3)ccc2c1OCC`: the inhibition was -6.87% (inactive).

With `CC(C)NC(=O)C(=O)N/N=C/c1ccco1`, the inhibition was 4.76% (inactive).

On to `CCn1c(SCC(=O)Nc2cc(C)c(Cl)cc2OC)nnc1-c1ccco1`, for which the inhibition is 26.5% (inactive).

Regarding `N#Cc1ccc(-c2ccc(F)cc2)nc1Sc1ccccc1`, the inhibition is 8.35% (inactive).

Turning to `O=C(NCc1ccc2c(c1)OCO2)C12CC3CC(CC(C3)C1)C2`, the inhibition was 9.12% (inactive).

For the compound `CCOC(=O)C1(S(=O)(=O)c2ccccc2)CCN(Cc2ccccc2)CC1`, the inhibition was 4.95% (inactive).

Consider `CCc1ccc(CNC(=O)CCc2nc(-c3cccs3)no2)cc1`, for which the inhibition was 7.1% (inactive).

Turning to `COc1ccc(C(F)(F)F)cc1N/C=C\c1nnnn1-c1ccc(C)cc1`, the inhibition is 0.15% (inactive).

As for `COc1ccc(-c2cc(C)nc3nc(N)nn23)cc1`, the inhibition was 5.75% (inactive).

In the case of `Cc1[nH]c2ccccc2c1C(=O)COC(=O)C(C)C`, the inhibition is 2.83% (inactive).

Turning to `Cn1c(=O)c2c(ncn2CC(COCc2ccccc2Cl)OCc2ccccc2Cl)n(C)c1=O` (stereo not drawn), the inhibition was 8.65% (inactive).

Regarding `CCOC(=O)C(=O)Nc1nc(-c2ccccc2)c(CC)s1`, the inhibition is -2.8% (inactive).

Turning to `Cc1ccccc1C(OCC(O)CN1CCCCC1CCO)c1ccccc1` (stereo not drawn), the inhibition was 30.4% (active).

For `CN(CC(=O)Nc1cccc2c1CCCC2)S(=O)(=O)c1ccc(Cl)cc1`, the inhibition is -4.31% (inactive).

On to `COc1ccc(NC(=O)/C(Cl)=C(/Cl)S(=O)Cc2ccc(C)cc2)cn1` (stereo not drawn), for which the inhibition is 102% (active).

On to `COCCNS(=O)(=O)c1cc(Br)ccc1OC`, for which the inhibition was 2.48% (inactive).

As for `COC(=O)c1c(NC(=O)c2cccs2)sc2c1CCCC2`, the inhibition is 10.9% (inactive).

Take `c1ccc(Nc2nc(-c3ccncc3)cs2)nc1`: the inhibition was 4.87% (inactive).

In the case of `Cc1c(C(=O)OC(C)C)sc(NC(=O)c2cccnc2)c1C#N`, the inhibition is 11.5% (inactive).

On to `Cc1c(-c2ccccc2)nc(N)c(C#N)c1-c1cccs1`, for which the inhibition was 15% (inactive).

As for `NC(=O)N1CCCC1C(=O)Nc1ccc(Cl)c(Cl)c1` (stereo not drawn), the inhibition is -1.15% (inactive).

On to `COc1cccc(-c2nnc(SCCOc3ccc4c(C)cc(=O)oc4c3)o2)c1`, for which the inhibition was 7.69% (inactive).

As for `CCOc1cccc(C(=O)Nc2cccnc2)c1`, the inhibition is -3.62% (inactive).

For `COc1cnc(SCc2ccc(Cl)c(Cl)c2)nc1Cl`, the inhibition was 16.9% (inactive).

Consider `CN1C(=O)C(CC(N)=O)N(NC(=O)c2ccc(Cl)cc2)C1=S` (stereo not drawn), for which the inhibition was -2.73% (inactive).

For the compound `Nc1nc(Br)c2ccccc2c1-c1ccc(F)cc1`, the inhibition is 11.8% (inactive).

On to `CCOc1ccc(-c2cn(S(=O)(=O)c3cccc4nsnc34)nc2N)cc1`, for which the inhibition was 53.9% (active).

On to `COCCCNCC(=O)Nc1sc(C)c(C)c1C(=O)OC`, for which the inhibition is 5.81% (inactive).

For `COc1ccc(/C=C2\CCCC3C2=NN(C(=O)c2scnc2C)C3c2ccc(OC)cc2)cc1` (stereo not drawn), the inhibition is 9.28% (inactive).
